# According to PubChem BioAssay (NCATS):
# Results filed as inconclusive are left out. Active and inactive are the calls of the source. Unless noted, calls follow the shape of the dose curve; as a rule, active = well fitted curve in the direction sought with a large enough effect; inconclusive = small, poorly fitted or top-dose-only effect, or another doubt; inactive = no such curve, though single readings can be large; an effect the other way counts as inactive or inconclusive.
# Columns and labels:
# [1] = molecular target: Lysosomal acid glucosylceramidase (Homo sapiens) (UniProt P04062); assay: Glucocerebrosidase-p2 (AID 348; in the data active = potency below about 10 µM; also: potency is read from the fitted curve at half-maximal effect); conditions: purified GBA, blue fluorogenic substrate, 40 min
# Lysosomal acid glucosylceramidase (Homo sapiens), sequence (P04062 whole entry, looked up): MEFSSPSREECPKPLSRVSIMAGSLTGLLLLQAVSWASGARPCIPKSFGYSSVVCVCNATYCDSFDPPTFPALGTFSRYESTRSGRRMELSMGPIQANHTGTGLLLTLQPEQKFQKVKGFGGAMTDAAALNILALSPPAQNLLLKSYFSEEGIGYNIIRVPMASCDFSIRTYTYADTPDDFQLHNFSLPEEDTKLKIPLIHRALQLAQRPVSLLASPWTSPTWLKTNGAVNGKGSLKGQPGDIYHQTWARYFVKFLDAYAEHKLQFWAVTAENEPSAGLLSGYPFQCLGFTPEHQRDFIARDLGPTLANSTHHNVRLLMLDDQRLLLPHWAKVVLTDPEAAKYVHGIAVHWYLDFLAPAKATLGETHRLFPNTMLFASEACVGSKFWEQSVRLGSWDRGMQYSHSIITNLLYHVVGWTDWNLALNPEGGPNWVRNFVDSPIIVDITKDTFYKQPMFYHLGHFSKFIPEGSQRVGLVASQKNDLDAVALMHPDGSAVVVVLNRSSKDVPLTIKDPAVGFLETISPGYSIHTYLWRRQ
# Summary of the method: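 Normal human glucocerebrosidase (0.2 nM) with blue fluorogenic substrate (80 uM final) in citrate/phosphate pH 5.9 with 10mM sodium taurocholate, 0.01% tween-20; 40 min RT, NaOH/glycine stop; fluorescence Ex 365/Em 440; AC50 from a titration from 0.6 nM upwards.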
# [2] = AP1 Signaling Pathway (AID 357; active = well fitted curve in either direction with a large enough effect, not every such curve was filed as active;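 also: ME-180 reporter cells stimulated with EGF at its EC50 level; % is scaled to controls: 0 for no effect and ±100 for the full control effect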); conditions: ME-180 AP-1-bla reporter, EGF-induced, beta-lactamase ratio, 5 h; at 7.69 µM (top of the series) unless noted
# Summary of the method: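 Modulation of EGF-driven AP-1 transcription was assessed with a beta-lactamase reporter in ME-180 cells. Compound and EC50 EGF were co-incubated 5 hours at 37 °C before 2.5-hour CCF4 loading at room temperature and dual-emission reading.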
# [3] = molecular target: Cytochrome P450 1A2 (Homo sapiens) (UniProt P05177); assay: p450-cyp1a2 (AID 410; calls by dose curve; also: potency is read from the fitted curve at half-maximal effect); conditions: recombinant CYP1A2, luciferin-ME demethylation, luminescence; series mostly up to 57 µM
# Cytochrome P450 1A2 (Homo sapiens), sequence (P05177 whole entry, looked up): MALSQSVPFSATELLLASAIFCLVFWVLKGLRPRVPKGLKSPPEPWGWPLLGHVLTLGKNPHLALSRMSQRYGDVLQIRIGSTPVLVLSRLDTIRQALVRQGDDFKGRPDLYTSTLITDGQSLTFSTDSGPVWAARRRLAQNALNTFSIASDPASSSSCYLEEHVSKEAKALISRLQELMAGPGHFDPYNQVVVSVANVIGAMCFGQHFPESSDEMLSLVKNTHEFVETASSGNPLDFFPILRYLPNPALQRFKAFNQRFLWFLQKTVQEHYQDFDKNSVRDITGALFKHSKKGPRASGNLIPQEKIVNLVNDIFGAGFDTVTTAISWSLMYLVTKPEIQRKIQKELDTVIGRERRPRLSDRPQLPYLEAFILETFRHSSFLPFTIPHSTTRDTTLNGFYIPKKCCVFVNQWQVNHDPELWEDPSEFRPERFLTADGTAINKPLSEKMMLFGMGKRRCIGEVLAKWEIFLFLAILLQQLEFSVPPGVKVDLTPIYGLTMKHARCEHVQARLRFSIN
# Summary of the method: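 O-Demethylation of luciferin 6' methyl ether by human CYP1A2 is monitored as luciferase luminescence. Substrate sits at Km (100uM); enzyme is 20nM. Values are scaled to 57 uM furafylline as maximal inhibition.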
# [4] = NFAT Signaling Pathway (AID 444; active = well fitted curve in either direction with a large enough effect, not every such curve was filed as active;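 also: carbachol stimulus at about its EC50 of 1 µM final; % is scaled to controls: 0 for no effect and ±100 for the full control effect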); conditions: Jurkat NFAT-bla M1, carbachol, beta-lactamase ratio, 5 h; at 7.69 µM (top of the series) unless noted
# Summary of the method: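 Jurkat cells carrying an NFAT-driven β-lactamase reporter and co-transfected muscarinic M1 receptor were treated with compound plus carbachol (1 uM final, an EC50 level) for 5 h at 37 °C. CCF4 loading followed for 1 h at RT; 460/530 nm ratio gave %activity.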
# [5] = Stat Signaling Pathway (AID 446; active = well fitted curve in either direction with a large enough effect, not every such curve was filed as active;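 also: ME-180 cervical cancer cells given 40 pM IL-6 alongside compound; SIE-controlled beta-lactamase reporter measured as 460/530 nm FRET emission ratio; % is scaled to controls: 0 for no effect and ±100 for the full control effect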); conditions: ME-180 SIE beta-lactamase reporter, IL-6 stimulated, 5 h; at 7.69 µM (top of the series) unless noted
# Summary of the method: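 Compound effects on IL-6-induced STAT reporter activity were measured in ME-180 cells. After overnight culture, cells were co-treated with 40 pM IL-6 for 5 hrs before beta-lactamase substrate loading at room temperature.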
# [6] = molecular target: Glucocorticoid receptor (Homo sapiens) (UniProt P04150); assay: GR-GFP Redistribution (AID 450;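 active = compounds whose dose series gives a full or clear partial fitted curve of increased nuclear translocation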; also: potency is read from the fitted curve at half-maximal effect); conditions: U2OS GR-GFP nuclear translocation, laser cytometry, 2 h
# Glucocorticoid receptor (Homo sapiens), sequence (P04150 whole entry, looked up, the tested form may be a part): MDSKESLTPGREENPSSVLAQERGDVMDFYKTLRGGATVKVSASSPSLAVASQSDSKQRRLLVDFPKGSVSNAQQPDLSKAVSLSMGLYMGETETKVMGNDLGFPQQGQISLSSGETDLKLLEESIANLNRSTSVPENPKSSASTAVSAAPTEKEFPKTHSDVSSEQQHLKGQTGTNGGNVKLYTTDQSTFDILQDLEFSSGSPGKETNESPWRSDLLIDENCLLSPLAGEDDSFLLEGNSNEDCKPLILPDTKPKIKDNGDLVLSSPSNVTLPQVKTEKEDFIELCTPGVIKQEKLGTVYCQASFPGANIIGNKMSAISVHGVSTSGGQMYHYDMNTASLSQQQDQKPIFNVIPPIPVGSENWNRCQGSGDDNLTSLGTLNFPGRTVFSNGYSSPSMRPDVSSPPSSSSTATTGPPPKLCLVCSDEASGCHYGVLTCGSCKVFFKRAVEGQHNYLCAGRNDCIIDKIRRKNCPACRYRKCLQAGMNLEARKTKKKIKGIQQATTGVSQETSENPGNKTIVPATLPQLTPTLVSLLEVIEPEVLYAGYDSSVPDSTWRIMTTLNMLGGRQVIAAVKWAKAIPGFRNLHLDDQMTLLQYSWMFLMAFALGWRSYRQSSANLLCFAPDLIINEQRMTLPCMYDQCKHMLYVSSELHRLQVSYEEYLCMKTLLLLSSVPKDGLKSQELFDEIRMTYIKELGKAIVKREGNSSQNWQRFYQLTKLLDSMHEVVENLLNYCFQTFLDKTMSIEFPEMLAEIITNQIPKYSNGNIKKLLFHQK
# [7] = molecular target: Glucocorticoid receptor (Homo sapiens) (UniProt P04150); assay: GR-EFC Redistribution (AID 451; calls by dose curve; also: potency is read from the fitted curve at half-maximal effect); conditions: CHO-K1 GR-EFC translocation, beta-gal luminescence, 2 h
# Summary of the method: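 CHO-K1 cells stably expressing nuclear-localized β-gal enzyme acceptor and GR fused C-terminally to the enzyme donor fragment; ligand-driven nuclear translocation restores β-gal by complementation. Compounds titrated up to 46 uM final, 2 h at 37 °C; luminescence read.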
# [8] = molecular target: Mitogen-activated protein kinase 10 (Mus musculus) (UniProt Q61831); assay: JNK3 AlphaScreen Assay (AID 530; active = well fitted curve in either direction with a large enough effect, not every such curve was filed as active;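 also: kinase came from lysate of stimulated human HepG2 cells; signal reports phosphorylation of biotinylated GST-cJun 1-79 at Ser73 with 10 µM ATP; % is scaled to controls: 0 for no effect and ±100 for the full control effect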); conditions: JNK3 lysate, c-Jun phosphorylation; series mostly up to 57.1 µM
# Summary of the method: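 Phosphorylation of biotinylated GST-cJun(1-79) at Ser73 is measured by AlphaScreen proximity luminescence. Enzyme is JNK3 in HepG2 lysates activated with interleukin-1beta and tumor necrosis factor alpha; ATP is 10 uM final.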
# [9] = molecular target: 3',5'-cyclic-AMP phosphodiesterase 4B (Homo sapiens) (UniProt Q07343); assay: qHTS Assay for Inhibitors of PDE-IV (AID 607; active = well fitted activation curve with a large enough effect in the main read-out, with a control signal flat, not every such curve was filed as active; also: % of control where 0% means no effect); conditions: HEK293 ACTOne CNG channel cells, membrane potential fluorescence; series mostly up to 22.9 µM
# 3',5'-cyclic-AMP phosphodiesterase 4B (Homo sapiens), sequence (Q07343 whole entry, looked up): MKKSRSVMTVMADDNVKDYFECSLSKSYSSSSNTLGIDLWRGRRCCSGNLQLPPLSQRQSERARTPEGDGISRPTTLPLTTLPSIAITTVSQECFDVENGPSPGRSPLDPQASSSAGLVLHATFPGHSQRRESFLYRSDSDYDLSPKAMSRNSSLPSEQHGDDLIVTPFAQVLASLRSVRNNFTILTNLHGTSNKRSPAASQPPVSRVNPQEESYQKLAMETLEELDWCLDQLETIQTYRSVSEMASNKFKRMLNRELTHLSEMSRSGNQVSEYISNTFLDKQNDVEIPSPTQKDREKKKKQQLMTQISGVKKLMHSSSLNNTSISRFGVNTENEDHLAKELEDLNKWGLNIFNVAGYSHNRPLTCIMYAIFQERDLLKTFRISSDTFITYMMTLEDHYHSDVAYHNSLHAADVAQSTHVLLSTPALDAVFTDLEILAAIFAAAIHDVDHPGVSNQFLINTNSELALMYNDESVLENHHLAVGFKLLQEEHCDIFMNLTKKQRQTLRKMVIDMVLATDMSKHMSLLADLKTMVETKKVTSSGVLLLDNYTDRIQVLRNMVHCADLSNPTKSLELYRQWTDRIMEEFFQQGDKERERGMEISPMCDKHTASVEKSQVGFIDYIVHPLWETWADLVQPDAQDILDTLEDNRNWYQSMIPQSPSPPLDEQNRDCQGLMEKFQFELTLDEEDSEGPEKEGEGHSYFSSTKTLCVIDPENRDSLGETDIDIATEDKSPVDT
# Summary of the method: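 ACTOne HEK293 cells carry a modified cAMP-gated CNG channel and express endogenous PDE4; plated 1000 cells/well, compounds up to 22.9 uM final. Membrane-potential dye fluorescence (ex 535/em 590) was read; parental cells received 10 uM forskolin + 100 uM RO 20-1724.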
# [10] = molecular target: Cytochrome P450 3A4 (Homo sapiens) (UniProt P08684); assay: qHTS Assay for Activators of Cytochrome P450 3A4 (AID 885); conditions: recombinant CYP3A4, Luciferin-PPXE luminescence, 60 min; series mostly up to 57.1 µM; also: nearly all actives have a fitted effect of over 65% in size
# Cytochrome P450 3A4 (Homo sapiens), sequence (P08684 whole entry, looked up): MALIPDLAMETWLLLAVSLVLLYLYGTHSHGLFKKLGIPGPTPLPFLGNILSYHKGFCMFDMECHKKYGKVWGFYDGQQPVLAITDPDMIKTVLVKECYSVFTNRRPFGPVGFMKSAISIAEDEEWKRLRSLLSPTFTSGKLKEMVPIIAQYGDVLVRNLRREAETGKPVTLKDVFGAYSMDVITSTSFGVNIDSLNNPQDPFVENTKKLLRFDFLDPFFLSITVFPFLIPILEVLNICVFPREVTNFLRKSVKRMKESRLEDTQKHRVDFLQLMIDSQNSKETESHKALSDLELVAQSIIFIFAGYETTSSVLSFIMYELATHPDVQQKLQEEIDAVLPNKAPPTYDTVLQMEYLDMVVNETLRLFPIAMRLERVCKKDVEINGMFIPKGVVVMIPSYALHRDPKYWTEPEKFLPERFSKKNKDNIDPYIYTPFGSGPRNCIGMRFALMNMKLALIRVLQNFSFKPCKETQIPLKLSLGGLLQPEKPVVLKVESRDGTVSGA
# Summary of the method: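 CYP3A4 activity: Luciferin-PPXE O-dealkylation, 25uM substrate, 200mM KPO4, RT throughout. Read-out is luciferase luminescence; higher values reflect activation.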
# [11] = molecular target: Cytochrome P450 2D6 (Homo sapiens) (UniProt P10635); assay: qHTS Assay for Inhibitors and Substrates of Cytochrome P450 2D6 (AID 891); conditions: recombinant CYP2D6, luciferin-ME EGE luminescence; series mostly up to 57.1 µM; also: potency is read from the fitted curve at half-maximal effect; nearly all actives have a fitted effect of over 60% in size
# Cytochrome P450 2D6 (Homo sapiens), sequence (P10635 whole entry, looked up): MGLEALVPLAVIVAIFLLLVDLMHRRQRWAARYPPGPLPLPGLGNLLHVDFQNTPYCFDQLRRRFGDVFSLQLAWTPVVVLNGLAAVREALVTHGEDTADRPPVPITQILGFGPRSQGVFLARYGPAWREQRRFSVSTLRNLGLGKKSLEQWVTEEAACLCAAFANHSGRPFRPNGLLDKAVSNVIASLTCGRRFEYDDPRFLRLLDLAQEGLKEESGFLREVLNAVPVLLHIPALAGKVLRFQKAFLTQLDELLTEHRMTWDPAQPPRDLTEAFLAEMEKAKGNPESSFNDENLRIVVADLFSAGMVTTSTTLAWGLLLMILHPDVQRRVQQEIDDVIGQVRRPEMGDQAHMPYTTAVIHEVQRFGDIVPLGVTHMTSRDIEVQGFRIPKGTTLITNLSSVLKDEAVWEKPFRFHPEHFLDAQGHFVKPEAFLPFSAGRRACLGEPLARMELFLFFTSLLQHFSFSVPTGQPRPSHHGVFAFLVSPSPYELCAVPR
# Summary of the method: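 Luminescent read-out of luciferin formed by 5 nM human CYP2D6 demethylating 30 uM Luciferin-ME EGE (Km level) over 60 min at room temperature after NADPH regeneration addition. Data normalized to full inhibition by 1.43 uM quinidine.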
# [12] = qHTS Assay for Identification of Small Molecule Agonists for Hypoxia Response Element Signaling Pathway (AID 914; active = well fitted activation curve with a large enough effect in the signal ratio, with a control signal flat, not every such curve was filed as active; the % refers to the signal ratio; also: % of control where 0% means no effect); conditions: ME-180 (cervical carcinoma) HRE-bla reporter, beta-lactamase ratio, CoCl2, 17 h; activation: stronger effect = higher value
# Summary of the method: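 Compounds in a titration series were added to ME-180 reporter cells alongside an EC50 level of CoCl2. After 17 hours, beta-lactamase activity was read as the 460nm/530nm emission ratio of CCF4, giving AC50 values.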
# [13] = qHTS Assay for Lipid Storage Modulators (AID 1519; calls by dose curve); conditions: Drosophila S3 cells, BODIPY lipid droplet/cell ratio, laser cytometry, cells loaded with oleic acid; for activity change, negative = inhibition: at 57.5 µM (top of the series)
# Summary of the method: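 Cells seeded at 5,000 per well were treated with compounds over a concentration series and loaded with oleic acid (400 uM, as added). Lipid droplet fluorescence (488 nm excitation, 500-530 nm channel) was read by laser-scanning cytometry and normalized to 20 uM Triacsin C.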
# [14] = molecular target: Dual specificity protein kinase CLK4 (Homo sapiens) (UniProt Q9HAZ1); assay: qHTS Assay for Inhibitors of CDC-like Kinase 4 (Kinase-Glo Assay) (AID 1770); conditions: recombinant Clk4, Kinase-Glo ATP depletion luminescence; series mostly up to 66.7 µM; also: % is scaled to controls: 0 for no effect and ±100 for the full control effect; nearly all actives have a fitted effect of over 65% in size
# Dual specificity protein kinase CLK4 (Homo sapiens), sequence (Q9HAZ1 whole entry, looked up): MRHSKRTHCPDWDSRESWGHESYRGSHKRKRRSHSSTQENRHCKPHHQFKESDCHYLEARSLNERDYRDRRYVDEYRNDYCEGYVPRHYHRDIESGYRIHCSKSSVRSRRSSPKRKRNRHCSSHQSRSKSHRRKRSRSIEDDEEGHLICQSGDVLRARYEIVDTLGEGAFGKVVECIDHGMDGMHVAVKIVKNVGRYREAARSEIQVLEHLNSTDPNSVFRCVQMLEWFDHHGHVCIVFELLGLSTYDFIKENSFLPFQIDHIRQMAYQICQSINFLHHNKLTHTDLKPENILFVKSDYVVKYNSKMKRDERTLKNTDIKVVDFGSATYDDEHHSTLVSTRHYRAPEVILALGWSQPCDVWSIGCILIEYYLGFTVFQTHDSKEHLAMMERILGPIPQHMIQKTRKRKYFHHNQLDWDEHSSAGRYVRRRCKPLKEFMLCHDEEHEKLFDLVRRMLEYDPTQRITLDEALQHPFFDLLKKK
# Summary of the method: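 Recombinant human Clk4 (25 nM) phosphorylated RS repeat peptide (100 uM) with 1 uM ATP in Tris pH 7.5/MgCl2/EGTA/DTT/Triton buffer for 4.5 h at room temperature. Residual ATP was quantified by Kinase-Glo luciferase luminescence.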
# [15] = molecular target: Dual specificity protein kinase CLK4 (Homo sapiens) (UniProt Q9HAZ1); assay: qHTS Assay for Inhibitors of CDC-like Kinase 4 (ADP-Glo Assay) (AID 1771); conditions: recombinant CLK4, ADP-Glo luminescence; series mostly up to 80 µM; also: % is scaled to controls: 0 for no effect and ±100 for the full control effect; nearly all actives have a fitted effect of over 70% in size
# Summary of the method: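 Compounds are pin-transferred onto substrate mix (100 uM RS peptide, 1 uM ATP), then 25 nM Clk4 is added. After 1 hr at room temperature, ADP-Glo reagent runs 45 min, detection reagent 30 min, then luminescence is read.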
# [16] = molecular target: Dual specificity protein kinase CLK4 (Homo sapiens) (UniProt Q9HAZ1); assay: qHTS Assay for Inhibitors of CDC-like Kinase 4 (ADP-FP Assay) (AID 1795); conditions: Transcreener ADP fluorescence polarization; series mostly up to 50 µM; also: % is scaled to controls: 0 for no effect and ±100 for the full control effect; nearly all actives have a fitted effect of over 60% in size
# Summary of the method: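 Recombinant human Clk4 (6.25 nM) phosphorylated RS repeat peptide (100 uM) with 1 uM ATP in Tris pH 7.5/MgCl2/EGTA/DTT/Triton buffer for one hour. ADP was quantified by Transcreener competitive fluorescence polarization against an ADP calibration curve.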
# [17] = Primary qHTS for small molecule stabilizers of the endoplasmic reticulum resident proteome: Secreted ER Calcium Modulated Protein (SERCaMP) assay (AID 1508630); conditions: SH-SY5Y GLuc-SERCaMP (Gaussia luciferase released on ER calcium loss) secretion, thapsigargin, luminescence; series mostly up to 38.4 µM; also: % is scaled to controls: 0 for no effect and ±100 for the full control effect
# Summary of the method: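 The SH-SY5Y reporter protocol was run at 3 concentrations up to 38.3 uM (primary) or 11 concentrations (follow-up): 16 h compound, 100 nM thapsigargin for 4 h, then extracellular luciferase luminescence.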
# [18] = molecular target: Ubiquitin carboxyl-terminal hydrolase 1 (Homo sapiens) (UniProt O94782); assay: Inhibitors of USP1/UAF1: Pilot qHTS (AID 504865); conditions: purified USP1/UAF1, Ub-rhodamine cleavage fluorescence; series mostly up to 54.9 µM;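 also: rhodamine fluorescence freed from ubiquitin-rhodamine substrate followed over time; top concentration of the series differs between compounds; % is scaled to controls: 0 for no effect and ±100 for the full control effect; nearly all actives have a fitted effect of over 35% in size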
# Ubiquitin carboxyl-terminal hydrolase 1 (Homo sapiens), sequence (O94782 whole entry, looked up): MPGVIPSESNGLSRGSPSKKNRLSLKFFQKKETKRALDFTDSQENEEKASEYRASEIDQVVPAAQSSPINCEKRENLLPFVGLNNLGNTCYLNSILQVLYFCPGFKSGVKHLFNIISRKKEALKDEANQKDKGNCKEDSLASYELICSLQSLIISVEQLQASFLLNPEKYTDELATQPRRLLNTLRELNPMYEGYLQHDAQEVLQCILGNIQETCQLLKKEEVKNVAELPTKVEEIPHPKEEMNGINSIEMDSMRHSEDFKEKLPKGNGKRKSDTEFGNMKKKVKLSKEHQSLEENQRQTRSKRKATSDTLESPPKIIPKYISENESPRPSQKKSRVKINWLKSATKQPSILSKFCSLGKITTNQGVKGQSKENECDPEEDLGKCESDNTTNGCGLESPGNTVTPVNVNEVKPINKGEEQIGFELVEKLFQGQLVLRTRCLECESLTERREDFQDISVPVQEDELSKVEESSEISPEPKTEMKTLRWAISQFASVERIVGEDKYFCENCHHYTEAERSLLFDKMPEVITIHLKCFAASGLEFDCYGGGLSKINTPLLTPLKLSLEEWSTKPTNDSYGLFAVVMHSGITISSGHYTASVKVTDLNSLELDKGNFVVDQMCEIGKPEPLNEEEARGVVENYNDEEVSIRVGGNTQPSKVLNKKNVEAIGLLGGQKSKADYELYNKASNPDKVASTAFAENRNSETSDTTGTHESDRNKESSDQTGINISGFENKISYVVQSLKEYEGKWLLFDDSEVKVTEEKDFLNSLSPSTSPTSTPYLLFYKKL
# Summary of the method: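 USP1/UAF1 complex (1nM) preincubated with compound 15 min at room temperature, then Ub-Rho substrate (150nM final) added. Fluorescence read kinetically at 480/540 nm, 6 reads every 60 seconds. Buffer: 50mM HEPES pH 7.8, 0.5mM EDTA, 0.1 mg/ml BSA, 1mM TCEP, 0.01% Tween-20.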
# [19] = molecular target: Cytochrome P450 3A4 (Homo sapiens) (UniProt P08684); assay: qHTS Assay for Inhibitors and Substrates of Cytochrome P450 3A4 (AID 884); conditions: recombinant CYP3A4, Luciferin-PPXE luminescence; series mostly up to 57.1 µM; also: potency is read from the fitted curve at half-maximal effect; nearly all actives have a fitted effect of over 50% in size
# Summary of the method: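 Luminescent readout of luciferin produced by CYP3A4 (20 nM) dealkylation of Luciferin-PPXE, 25 uM (its KM). NADPH-driven reaction ran 60 min at RT after 10 min compound preincubation; data scaled to 57 uM ketoconazole as 100% inhibition.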
# [20] = measured here: cell count channel max response
# [21] = measured here: lipid channel max response
compound,measurement,setting,value
CNc1ccnc(-c2ccccc2OC)n1,Potency,[1],> 11.4 µM (inactive)
same,"activity change, negative = inhibition",[2],4.71% (inactive)
same,Potency,[3],5.01 µM (active)
same,"activity change, negative = inhibition",[4],8.86% (inactive)
same,"activity, negative = inhibition",[5],16.8% (inactive)
same,Potency,[6],> 46 µM (inactive)
same,Potency,[7],> 46 µM (inactive)
same,outcome,[8],inactive
same,Potency,[9],inactive
same,Potency,[10],inactive
same,Potency,[11],5.01 µM (active)
same,activation,[12],7.18% (inactive)
same,"activity change, negative = inhibition",[13],6.44% (inactive)
same,max response,[13]; [20],21.3%
same,max response,[13]; [21],26.2%
same,Potency,[14],inactive
same,Potency,[15],inactive
same,Potency,[16],inactive
same,Potency,[17],inactive
Cn1c(=O)c(-c2cc(F)cc(F)c2)nc2cnc(N3CCOCC3)nc21,Potency,[1],> 11.4 µM (inactive)
same,"activity change, negative = inhibition",[2],-11% (inactive)
same,Potency,[3],5.01 µM (active)
same,"activity change, negative = inhibition",[4],14.4% (inactive)
same,"activity, negative = inhibition",[5],-1.78% (inactive)
same,Potency,[7],> 46 µM (inactive)
same,outcome,[8],inactive
same,Potency,[9],inactive
same,activation,[12],-3.42% (inactive)
same,"activity change, negative = inhibition",[13],4.75% (inactive)
same,max response,[13]; [20],16.8%
same,max response,[13]; [21],22.4%
same,Potency,[14],inactive
same,Potency,[15],inactive
same,Potency,[16],inactive
same,Potency,[18],inactive
same,Potency,[17],inactive
CN(C)c1ncc2nc(-c3ccc(F)cc3)c(=O)n(C[C@H]3CCCO3)c2n1,Potency,[1],> 11.4 µM (inactive)
same,"activity change, negative = inhibition",[2],26.6% (inactive)
same,Potency,[3],2.51 µM (active)
same,"activity change, negative = inhibition",[4],26.7% (inactive)
same,Potency,[6],> 9.22 µM (inactive)
same,outcome,[8],inactive
same,Potency,[9],inactive
same,"activity change, negative = inhibition",[13],-2.2% (inactive)
same,max response,[13]; [20],12.6%
same,max response,[13]; [21],6.86%
same,Potency,[14],inactive
same,Potency,[15],inactive
same,Potency,[16],inactive
same,Potency,[18],inactive
same,Potency,[17],inactive
COc1ccc(Oc2ncc3nc(-c4cn(C)c5ccccc45)c(=O)n(C4CC4)c3n2)cc1,Potency,[1],> 11.4 µM (inactive)
same,"activity change, negative = inhibition",[2],-4.88% (inactive)
same,Potency,[3],12.6 µM (active)
same,"activity change, negative = inhibition",[4],9.91% (inactive)
same,"activity, negative = inhibition",[5],19% (inactive)
same,Potency,[7],> 46 µM (inactive)
same,outcome,[8],inactive
same,Potency,[9],inactive
same,Potency,[10],inactive
same,"activity change, negative = inhibition",[13],2.32% (inactive)
same,max response,[13]; [20],3.6%
same,max response,[13]; [21],3.07%
same,Potency,[14],inactive
same,Potency,[15],inactive
same,Potency,[16],inactive
same,Potency,[18],inactive
same,Potency,[17],inactive
CN(C)c1ncc2nc(-c3ccc(F)cc3)c(=O)n(Cc3cccs3)c2n1,Potency,[1],> 11.4 µM (inactive)
same,"activity change, negative = inhibition",[2],14.3% (inactive)
same,Potency,[3],1 µM (active)
same,"activity change, negative = inhibition",[4],5.02% (inactive)
same,"activity, negative = inhibition",[5],-1.13% (inactive)
same,Potency,[7],> 46 µM (inactive)
same,"activity change, negative = inhibition",[13],2.1% (inactive)
same,max response,[13]; [20],26.1%
same,max response,[13]; [21],28%
same,Potency,[14],inactive
same,Potency,[15],inactive
same,Potency,[16],inactive
same,Potency,[17],inactive
CN(Cc1ccco1)c1ncncc1-c1cccc(C#N)c1,Potency,[1],> 11.4 µM (inactive)
same,"activity change, negative = inhibition",[2],21.3% (inactive)
same,Potency,[3],12.6 µM (active)
same,"activity, negative = inhibition",[5],7.25% (inactive)
same,Potency,[6],> 46 µM (inactive)
same,Potency,[7],> 46 µM (inactive)
same,outcome,[8],inactive
same,Potency,[9],inactive
same,Potency,[19],7.94 µM (active)
same,Potency,[10],inactive
same,"activity change, negative = inhibition",[13],5.47% (inactive)
same,max response,[13]; [20],14.4%
same,max response,[13]; [21],17.8%
same,Potency,[14],inactive
same,Potency,[15],inactive
same,Potency,[16],inactive
same,Potency,[18],inactive
same,Potency,[17],inactive
